Reference: PubChem BioAssay
Calls of active or inactive are those of the source.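 The calls were made as follows, unless noted: active = compounds that lower viability of the colon cancer cells in the luminescence readout, with no numeric limit stated; inactive = the rest.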

How the values were obtained:
[1] = stimulators of insulin release from INS-1E, primary screen, cell-based, 5 mM glucose, NPC library (AID 1117329;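 active = compound raises insulin release from rat beta cells at 5 mM glucose, no numeric limit stated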); conditions: rat INS-1E insulin secretion, at 10 µM, stronger effect = higher value
[2] = growth inhibition of GSK3B-pretreated HCT116 cells – cell-based, CellTiter-Glo, 0.2 to 20 µM (AID 1117336;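 active = compounds lowering colon cancer cell viability after pretreatment blocking the GSK3B kinase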); conditions: HCT116 viability after GSK3B inhibitor, at 20 µM, stronger effect = higher value
[3] = inhibition of endothelial tube formation, primary screen, imaging, VEGF stimulated, CD31 staining, tube area, NPC library (AID 1117340;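 active = compound that reduces growth-factor-driven endothelial tube area in a mixed cell culture, no cutoff stated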); conditions: VEGF-stimulated ADSC/ECFC co-culture, at 10 µM, stronger effect = higher value
[4] = glucagon-like peptide 1 release enhancers, primary assay, NCI-H716 cell line, NPC library (AID 1117341;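 active = compound raises GLP1 secretion from the human gut endocrine cells, with no numeric limit stated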); conditions: NCI-H716 cells, at 10 µM, stronger effect = higher value
[5] = HCT116 colon cancer cell growth inhibition, primary screen, CellTiter-Glo luminescence, NPC library (AID 1117342;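 active = compounds that lower survival of HCT116 colon cancer cells in the luminescence readout, no numeric limit stated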); conditions: at 20 µM (top of the series)
[6] = CellTiter-Glo luminescent readout of SW480 viability loss, NPC library primary (AID 1117343); conditions: CellTiter-Glo luminescence; at 20 µM (top of the series)
[7] = decreased DLD-1 cellular survival, CellTiter-Glo luminescent readout, NPC compound collection, primary HTS (AID 1117346;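 active = compounds that lower survival of DLD-1 colon cancer cells in the luminescence readout, no cutoff given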); conditions: DLD-1 viability, CellTiter-Glo luminescence; at 20 µM (top of the series)
[8] = molecular target: 6-phosphogluconate dehydrogenase, decarboxylating (Homo sapiens) (UniProt P52209); test: 6PGD enzyme inhibitors, primary screen, biochemical, human, recombinant enzyme, NADPH absorbance (AID 1159550;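 active = at least 20% inhibition of 6-phosphogluconate dehydrogenase activity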); conditions: recombinant 6PGD, NADPH absorbance 341 nm; at 10 µM; stronger effect = higher value
[9] = differential killing of epithelial or mesenchymal cells, primary screen, imaging, PC-3E GFP, TEM4-18 mCherry, co-culture (AID 1345086;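 active = compounds killing one labelled cell type while sparing the other, by normalised counts and ratio limits, not self-fluorescent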;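 as to all read-outs here: cells exposed to compound for 72 h before imaging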;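 as to red/green cell ratio (normalised): normalised mesenchymal count divided by normalised epithelial count so high means epithelial killing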); conditions: imaging cell counts, at 1 µM; for red/green cell ratio (normalised): actives lie on both sides, counts scaled to control wells, 1 = unselective
[10] = measured here: epithelial PC-3E GFP cell survival
[11] = measured here: mesenchymal TEM4-18 mCherry cell survival

Chain of 6-phosphogluconate dehydrogenase, decarboxylating (Homo sapiens) (P52209 whole entry, looked up): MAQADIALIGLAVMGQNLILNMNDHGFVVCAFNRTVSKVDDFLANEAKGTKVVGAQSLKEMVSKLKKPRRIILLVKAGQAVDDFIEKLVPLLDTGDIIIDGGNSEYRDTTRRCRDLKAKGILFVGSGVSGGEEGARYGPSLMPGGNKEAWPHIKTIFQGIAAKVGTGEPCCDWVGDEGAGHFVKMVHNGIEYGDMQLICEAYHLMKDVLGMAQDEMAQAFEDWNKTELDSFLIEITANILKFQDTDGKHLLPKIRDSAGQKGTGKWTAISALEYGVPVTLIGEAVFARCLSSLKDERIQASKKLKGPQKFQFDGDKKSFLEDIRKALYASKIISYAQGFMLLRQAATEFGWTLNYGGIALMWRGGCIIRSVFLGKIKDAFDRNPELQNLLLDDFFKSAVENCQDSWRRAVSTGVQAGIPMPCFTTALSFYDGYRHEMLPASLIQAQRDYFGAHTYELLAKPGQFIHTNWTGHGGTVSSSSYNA

CCOc1ccc(NC(C)=O)cc1
insulin secretion stimulation [1]: -2.2% (inactive)
viability decrease [2]: -4.8% (inactive)
tube area decrease [3]: -16.7% (inactive)
GLP1 secretion stimulation [4]: 4.4% (inactive)
inhibition of viability [5]: -24.5% (inactive)
viability decrease (inhibition) [6]: 104% (active)
viability decrease (inhibition) [7]: -6.2% (inactive)
inhibition [8]: 5.26% (inactive)
red/green cell ratio (normalised) [9]: 1.26 (inactive)
normalised cell number [9, 10]: 1.07
normalised cell number [9, 11]: 1.35

COc1ccc(C(=O)c2ccccc2O)c(O)c1
insulin secretion stimulation [1]: -0.5% (inactive)
viability decrease [2]: -1.1% (inactive)
tube area decrease [3]: 1.6% (inactive)
GLP1 secretion stimulation [4]: -1.5% (inactive)
inhibition of viability [5]: -9.15% (inactive)
viability decrease (inhibition) [6]: 1.6% (inactive)
viability decrease (inhibition) [7]: -1.5% (inactive)
inhibition [8]: 11.7% (inactive)
red/green cell ratio (normalised) [9]: 1.27 (inactive)
normalised cell number [9, 10]: 1.28
normalised cell number [9, 11]: 1.63

O=C(O)CCCCC1CCSS1 (centres undefined)
insulin secretion stimulation [1]: -1.9% (inactive)
viability decrease [2]: 3.2% (inactive)
tube area decrease [3]: 10.9% (inactive)
GLP1 secretion stimulation [4]: 0.5% (inactive)
inhibition of viability [5]: 14.7% (inactive)
viability decrease (inhibition) [6]: 29.9% (inactive)
viability decrease (inhibition) [7]: -0.7% (inactive)
inhibition [8]: 14.8% (inactive)
red/green cell ratio (normalised) [9]: 0.99 (inactive)
normalised cell number [9, 10]: 0.91
normalised cell number [9, 11]: 0.9

CN1Cc2c(N)cccc2C(c2ccccc2)C1 (centres undefined)
insulin secretion stimulation [1]: 6.6% (inactive)
viability decrease [2]: -9.2% (inactive)
tube area decrease [3]: 3.2% (inactive)
GLP1 secretion stimulation [4]: 0.3% (inactive)
inhibition of viability [5]: 10% (inactive)
viability decrease (inhibition) [6]: 25.6% (inactive)
viability decrease (inhibition) [7]: 4.2% (inactive)
inhibition [8]: 5.71% (inactive)
red/green cell ratio (normalised) [9]: 0.78 (inactive)
normalised cell number [9, 10]: 1.16
normalised cell number [9, 11]: 0.9

COc1ccccc1OCC(O)CO (centres undefined)
insulin secretion stimulation [1]: -0.3% (inactive)
viability decrease [2]: -2.1% (inactive)
tube area decrease [3]: -23.8% (inactive)
GLP1 secretion stimulation [4]: 1.3% (inactive)
inhibition of viability [5]: -1.2% (inactive)
viability decrease (inhibition) [6]: 17.6% (inactive)
viability decrease (inhibition) [7]: -4.85% (inactive)
inhibition [8]: 12.6% (inactive)
red/green cell ratio (normalised) [9]: 1.05 (inactive)
normalised cell number [9, 10]: 1.11
normalised cell number [9, 11]: 1.17

O=C(CCCN1CCN(c2ccccn2)CC1)c1ccc(F)cc1
insulin secretion stimulation [1]: 7.45% (inactive)
viability decrease [2]: 31.5% (inactive)
tube area decrease [3]: -12.3% (inactive)
GLP1 secretion stimulation [4]: -0.3% (inactive)
inhibition of viability [5]: 51% (active)
viability decrease (inhibition) [6]: 11.4% (inactive)
viability decrease (inhibition) [7]: 20.2% (inactive)
inhibition [8]: 1.29% (inactive)
red/green cell ratio (normalised) [9]: 1.1 (inactive)
normalised cell number [9, 10]: 1.11
normalised cell number [9, 11]: 1.22

O=C1NCC2(CCN(CCc3ccccc3)CC2)O1
insulin secretion stimulation [1]: -0.9% (inactive)
viability decrease [2]: 1.6% (inactive)
tube area decrease [3]: 18.6% (inactive)
GLP1 secretion stimulation [4]: 0% (inactive)
inhibition of viability [5]: 8.9% (inactive)
viability decrease (inhibition) [6]: 48% (inactive)
viability decrease (inhibition) [7]: -32.8% (inactive)
inhibition [8]: 13.7% (inactive)
red/green cell ratio (normalised) [9]: 0.97 (inactive)
normalised cell number [9, 10]: 1.16
normalised cell number [9, 11]: 1.12

CCn1cc(C(=O)O)c(=O)c2cnc(N3CCNCC3)nc21
insulin secretion stimulation [1]: 1.5% (inactive)
viability decrease [2]: -23.1% (inactive)
tube area decrease [3]: 0.7% (inactive)
GLP1 secretion stimulation [4]: -1.8% (inactive)
inhibition of viability [5]: -0.3% (inactive)
viability decrease (inhibition) [6]: -4.5% (inactive)
viability decrease (inhibition) [7]: -15.1% (inactive)
inhibition [8]: 6.84% (inactive)
red/green cell ratio (normalised) [9]: 1.01 (inactive)
normalised cell number [9, 10]: 0.76
normalised cell number [9, 11]: 0.77

CN(C)/N=N/c1nc[nH]c1C(N)=O
insulin secretion stimulation [1]: 1.8% (inactive)
viability decrease [2]: -107% (inactive)
tube area decrease [3]: 85.4% (active)
GLP1 secretion stimulation [4]: -1.3% (inactive)
inhibition of viability [5]: -2.45% (inactive)
viability decrease (inhibition) [6]: 34.5% (inactive)
viability decrease (inhibition) [7]: -4.2% (inactive)
inhibition [8]: -2.23% (inactive)
red/green cell ratio (normalised) [9]: 0.71 (inactive)
normalised cell number [9, 10]: 1.47
normalised cell number [9, 11]: 1.04

CCC(=O)c1c(O)cc(O)cc1O
insulin secretion stimulation [1]: 3.7% (inactive)
viability decrease [2]: -16.4% (inactive)
tube area decrease [3]: 4.6% (inactive)
GLP1 secretion stimulation [4]: -2% (inactive)
inhibition of viability [5]: 21.1% (inactive)
viability decrease (inhibition) [6]: 21.5% (inactive)
viability decrease (inhibition) [7]: 2.4% (inactive)
inhibition [8]: 8.94% (inactive)
red/green cell ratio (normalised) [9]: 0.9 (inactive)
normalised cell number [9, 10]: 1.06
normalised cell number [9, 11]: 0.96

Cc1cccc(C(=O)O)c1O
insulin secretion stimulation [1]: -1.9% (inactive)
viability decrease [2]: -9.8% (inactive)
tube area decrease [3]: 2.1% (inactive)
GLP1 secretion stimulation [4]: 1.9% (inactive)
inhibition of viability [5]: -0.1% (inactive)
viability decrease (inhibition) [6]: 22.1% (inactive)
viability decrease (inhibition) [7]: -4.5% (inactive)
inhibition [8]: 9.08% (inactive)
red/green cell ratio (normalised) [9]: 1 (inactive)
normalised cell number [9, 10]: 0.79
normalised cell number [9, 11]: 0.79

Nc1ccc(C(=O)O)c(O)c1
insulin secretion stimulation [1]: 0.1% (inactive)
viability decrease [2]: -46.6% (inactive)
tube area decrease [3]: 15.9% (inactive)
GLP1 secretion stimulation [4]: -6% (inactive)
inhibition of viability [5]: -12.6% (inactive)
viability decrease (inhibition) [6]: 12.5% (inactive)
viability decrease (inhibition) [7]: -27.1% (inactive)
inhibition [8]: 6.71% (inactive)
red/green cell ratio (normalised) [9]: 0.88 (inactive)
normalised cell number [9, 10]: 1.36
normalised cell number [9, 11]: 1.19

CCCCC1(COC(=O)CCC(=O)O)C(=O)N(c2ccccc2)N(c2ccccc2)C1=O
insulin secretion stimulation [1]: 2.3% (inactive)
viability decrease [2]: 10.8% (inactive)
tube area decrease [3]: -1.7% (inactive)
GLP1 secretion stimulation [4]: -1.7% (inactive)
inhibition of viability [5]: 0.4% (inactive)
viability decrease (inhibition) [6]: -17.1% (inactive)
viability decrease (inhibition) [7]: 9.4% (inactive)
inhibition [8]: -3.37% (inactive)
red/green cell ratio (normalised) [9]: 0.91 (inactive)
normalised cell number [9, 10]: 0.96
normalised cell number [9, 11]: 0.87

NS(=O)(=O)c1cc2c(cc1Cl)NC(CSCc1ccccc1)=NS2(=O)=O
insulin secretion stimulation [1]: 0% (inactive)
viability decrease [2]: -14.2% (inactive)
tube area decrease [3]: 5% (inactive)
GLP1 secretion stimulation [4]: 0.4% (inactive)
inhibition of viability [5]: -3.3% (inactive)
viability decrease (inhibition) [6]: 0.9% (inactive)
viability decrease (inhibition) [7]: -17.1% (inactive)
inhibition [8]: -3.14% (inactive)
red/green cell ratio (normalised) [9]: 1.25 (inactive)
normalised cell number [9, 10]: 1.02
normalised cell number [9, 11]: 1.28
